Our source for the binding signal values is PMC7862700, “An all-to-all approach to the identification of sequence-specific readers for epigenetic DNA modifications on cytosine”.

Common to all, as to test: DAPPL (digital affinity profiling via proximity ligation, sequencing); 10 mM Tris-HCl pH 7.5, 50 mM NaCl, 1 mM DTT, 4% glycerol, room temperature, 30 min; GST-TFs on glutathione beads, 16-mer random dsDNA library, 0.1% formaldehyde crosslink after washing; high values mean tight binding
Settings in all cases: protein: recombinant; tags: N-terminal GST; dsDNA, one strand shown

The target in one assay is T1, FLI1 (Homo sapiens, UniProt Q01543 1-452).
T1 sequence: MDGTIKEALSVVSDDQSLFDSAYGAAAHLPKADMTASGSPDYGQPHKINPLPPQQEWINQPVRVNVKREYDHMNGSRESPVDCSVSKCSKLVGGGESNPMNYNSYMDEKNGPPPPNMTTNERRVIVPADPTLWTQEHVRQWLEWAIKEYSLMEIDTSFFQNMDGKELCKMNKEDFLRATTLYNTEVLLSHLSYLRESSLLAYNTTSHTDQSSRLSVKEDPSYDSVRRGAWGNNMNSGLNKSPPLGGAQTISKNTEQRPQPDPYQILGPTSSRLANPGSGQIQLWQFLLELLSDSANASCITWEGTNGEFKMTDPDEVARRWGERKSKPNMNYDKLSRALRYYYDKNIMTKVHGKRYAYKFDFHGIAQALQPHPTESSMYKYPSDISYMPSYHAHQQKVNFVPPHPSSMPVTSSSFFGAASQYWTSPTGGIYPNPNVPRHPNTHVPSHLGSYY
A digest of the protocol: (§1)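 Beads coated with glutathione captured GST-fused human transcription factors that had been expressed in yeast, and the factors were then given DNA barcodes and pooled with a tag-only sample. The pools were incubated with 200 nmole of a random double-stranded 16-mer DNA library in Tris/NaCl/DTT/glycerol buffer for 30 min at room temperature, washed, crosslinked with 0.1% formaldehyde and proximity-ligated with BsaI/T4 ligase at 37 °C for 1 h. PCR amplification and Illumina NextSeq500 sequencing came last. Binding signal is each hexamer's read frequency for a factor divided by its frequency for the tag-only sample.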

A further assay addresses T2, ELK1 (Homo sapiens, UniProt P19419 1-428).
T2 sequence: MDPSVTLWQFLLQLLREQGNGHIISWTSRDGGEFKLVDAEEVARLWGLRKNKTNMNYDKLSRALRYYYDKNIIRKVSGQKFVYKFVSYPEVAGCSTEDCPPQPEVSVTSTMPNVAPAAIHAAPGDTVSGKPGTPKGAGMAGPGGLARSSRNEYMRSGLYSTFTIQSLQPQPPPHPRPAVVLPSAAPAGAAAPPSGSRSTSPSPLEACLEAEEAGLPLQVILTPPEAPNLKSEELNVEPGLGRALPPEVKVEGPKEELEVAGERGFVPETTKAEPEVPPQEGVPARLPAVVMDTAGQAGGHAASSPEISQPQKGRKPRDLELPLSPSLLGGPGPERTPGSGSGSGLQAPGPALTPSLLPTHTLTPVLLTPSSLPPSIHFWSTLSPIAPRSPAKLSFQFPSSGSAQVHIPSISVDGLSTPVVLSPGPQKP
The gist of the method:
as §1

The target of the next assay is T3, GABPA (Homo sapiens, UniProt Q06546 1-454).
T3 sequence: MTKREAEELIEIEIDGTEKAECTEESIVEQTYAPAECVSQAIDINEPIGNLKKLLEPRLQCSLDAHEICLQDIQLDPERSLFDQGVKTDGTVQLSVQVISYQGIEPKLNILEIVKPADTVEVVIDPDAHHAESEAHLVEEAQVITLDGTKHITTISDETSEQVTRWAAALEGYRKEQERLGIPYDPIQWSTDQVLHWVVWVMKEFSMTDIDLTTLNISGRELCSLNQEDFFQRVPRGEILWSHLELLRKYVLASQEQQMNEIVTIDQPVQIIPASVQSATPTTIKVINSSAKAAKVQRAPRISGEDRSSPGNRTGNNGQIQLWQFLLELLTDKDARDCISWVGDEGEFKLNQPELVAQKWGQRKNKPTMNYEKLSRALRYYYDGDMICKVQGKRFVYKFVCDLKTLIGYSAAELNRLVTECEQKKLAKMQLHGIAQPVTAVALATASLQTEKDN
The gist of the method:
as §1

The target of another assay is T4, ERG (Homo sapiens, UniProt P11308 1-479).
T4 sequence: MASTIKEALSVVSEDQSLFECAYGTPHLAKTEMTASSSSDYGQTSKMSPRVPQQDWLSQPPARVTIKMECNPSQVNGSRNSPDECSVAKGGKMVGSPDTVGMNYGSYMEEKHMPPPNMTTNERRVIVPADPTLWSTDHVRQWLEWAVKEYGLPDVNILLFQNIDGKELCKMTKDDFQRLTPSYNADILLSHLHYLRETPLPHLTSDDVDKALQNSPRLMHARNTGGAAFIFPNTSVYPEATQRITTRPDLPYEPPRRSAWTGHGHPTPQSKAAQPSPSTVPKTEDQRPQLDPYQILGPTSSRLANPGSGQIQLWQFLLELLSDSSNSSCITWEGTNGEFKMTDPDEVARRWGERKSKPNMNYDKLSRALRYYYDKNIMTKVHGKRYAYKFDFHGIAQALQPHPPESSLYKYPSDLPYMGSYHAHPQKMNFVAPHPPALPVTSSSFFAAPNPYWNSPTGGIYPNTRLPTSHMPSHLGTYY
A digest of the protocol: as §1

Another assay addresses T5, EHF (Homo sapiens, UniProt Q9NZC4 1-300).
T5 sequence: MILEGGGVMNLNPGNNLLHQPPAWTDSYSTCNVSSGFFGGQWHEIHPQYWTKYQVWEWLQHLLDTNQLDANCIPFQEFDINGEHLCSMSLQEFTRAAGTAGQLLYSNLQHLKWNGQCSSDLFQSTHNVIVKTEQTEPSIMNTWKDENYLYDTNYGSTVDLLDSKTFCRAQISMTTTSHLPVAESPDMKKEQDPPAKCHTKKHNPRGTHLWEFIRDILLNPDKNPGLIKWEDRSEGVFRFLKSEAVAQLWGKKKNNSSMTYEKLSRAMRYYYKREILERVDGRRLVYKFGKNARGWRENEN
A digest of the protocol: as §1

Another assay concerns the target SPI1 (Homo sapiens, UniProt P17947 1-270). A digest of the protocol:
as §1

The next assay concerns the target SPIB (Homo sapiens, UniProt Q01892 1-262). The gist of the method: as §1
The next assay has as its target ETV5 (Homo sapiens, UniProt P41161 1-510). The gist of the method:
as §1

For a further assay, the target named is T6, SPIC (Homo sapiens, UniProt Q8N5J4 1-248).
T6 sequence: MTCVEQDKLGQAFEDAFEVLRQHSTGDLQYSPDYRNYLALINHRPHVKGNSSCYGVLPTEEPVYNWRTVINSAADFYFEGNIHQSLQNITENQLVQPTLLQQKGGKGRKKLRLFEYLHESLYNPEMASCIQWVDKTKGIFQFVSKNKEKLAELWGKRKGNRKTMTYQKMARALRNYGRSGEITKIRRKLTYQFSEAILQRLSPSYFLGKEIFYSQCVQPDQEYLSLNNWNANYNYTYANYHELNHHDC
A digest of the protocol: as §1

The next assay addresses ELF4 (Homo sapiens, UniProt Q99607 1-663). A digest of the protocol:
as §1

Another assay deals with ETV1 (Homo sapiens, UniProt P50549 1-477). The gist of the method:
as §1

For another assay, the target named is T7, ETV3L (Homo sapiens, UniProt Q6ZN32 1-361).
T7 sequence: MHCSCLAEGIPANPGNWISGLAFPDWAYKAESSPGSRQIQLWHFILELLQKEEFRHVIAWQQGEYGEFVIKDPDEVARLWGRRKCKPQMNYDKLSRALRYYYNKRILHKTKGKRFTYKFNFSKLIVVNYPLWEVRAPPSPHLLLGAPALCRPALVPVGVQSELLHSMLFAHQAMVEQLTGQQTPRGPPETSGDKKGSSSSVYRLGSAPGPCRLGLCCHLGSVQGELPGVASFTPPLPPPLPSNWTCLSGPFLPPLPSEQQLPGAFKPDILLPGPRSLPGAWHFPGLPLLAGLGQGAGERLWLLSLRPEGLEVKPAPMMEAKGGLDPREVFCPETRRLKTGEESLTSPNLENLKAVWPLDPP
A digest of the protocol: as §1

The next assay has as its target T8, ETS2 (Homo sapiens, UniProt P15036 1-469).
T8 sequence: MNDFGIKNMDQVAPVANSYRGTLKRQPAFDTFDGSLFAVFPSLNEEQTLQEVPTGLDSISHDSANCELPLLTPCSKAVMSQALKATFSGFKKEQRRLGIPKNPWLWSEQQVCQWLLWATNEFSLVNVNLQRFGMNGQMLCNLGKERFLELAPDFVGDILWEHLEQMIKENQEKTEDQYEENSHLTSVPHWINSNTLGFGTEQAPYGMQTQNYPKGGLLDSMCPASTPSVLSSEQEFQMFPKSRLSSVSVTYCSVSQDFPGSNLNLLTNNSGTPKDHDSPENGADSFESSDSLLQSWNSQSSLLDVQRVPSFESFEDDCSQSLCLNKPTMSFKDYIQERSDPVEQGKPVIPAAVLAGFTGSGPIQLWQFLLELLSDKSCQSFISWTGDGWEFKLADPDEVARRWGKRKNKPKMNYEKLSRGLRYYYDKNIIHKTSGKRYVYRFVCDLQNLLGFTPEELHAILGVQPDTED
A digest of the protocol: as §1

The target of the next assay is T9, ETV3 (Homo sapiens, UniProt P41162-2 1-143).
T9 sequence: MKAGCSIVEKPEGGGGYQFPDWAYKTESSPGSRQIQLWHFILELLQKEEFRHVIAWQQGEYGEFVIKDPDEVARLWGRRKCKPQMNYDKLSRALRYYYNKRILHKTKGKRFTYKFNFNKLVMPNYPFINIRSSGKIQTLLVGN
A digest of the protocol:
as §1

The target of the next assay is ETV6 (Homo sapiens, UniProt P41212 1-452). A digest of the protocol:
as §1

Sequence of ETV6 (P41212 whole entry): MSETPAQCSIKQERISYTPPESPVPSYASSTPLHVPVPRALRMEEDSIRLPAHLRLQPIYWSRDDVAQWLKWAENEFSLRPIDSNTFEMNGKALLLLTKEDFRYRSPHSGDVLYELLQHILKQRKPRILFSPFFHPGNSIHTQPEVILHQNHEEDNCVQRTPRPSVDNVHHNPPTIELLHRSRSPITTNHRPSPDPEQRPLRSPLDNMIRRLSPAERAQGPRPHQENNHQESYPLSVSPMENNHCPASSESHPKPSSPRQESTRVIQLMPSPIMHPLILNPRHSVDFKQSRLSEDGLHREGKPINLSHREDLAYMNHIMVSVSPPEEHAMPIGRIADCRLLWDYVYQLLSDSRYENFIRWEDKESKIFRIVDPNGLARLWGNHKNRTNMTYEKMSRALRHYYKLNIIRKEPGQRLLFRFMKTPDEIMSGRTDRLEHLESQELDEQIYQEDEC
Sequence of ETV5 (P41161 whole entry): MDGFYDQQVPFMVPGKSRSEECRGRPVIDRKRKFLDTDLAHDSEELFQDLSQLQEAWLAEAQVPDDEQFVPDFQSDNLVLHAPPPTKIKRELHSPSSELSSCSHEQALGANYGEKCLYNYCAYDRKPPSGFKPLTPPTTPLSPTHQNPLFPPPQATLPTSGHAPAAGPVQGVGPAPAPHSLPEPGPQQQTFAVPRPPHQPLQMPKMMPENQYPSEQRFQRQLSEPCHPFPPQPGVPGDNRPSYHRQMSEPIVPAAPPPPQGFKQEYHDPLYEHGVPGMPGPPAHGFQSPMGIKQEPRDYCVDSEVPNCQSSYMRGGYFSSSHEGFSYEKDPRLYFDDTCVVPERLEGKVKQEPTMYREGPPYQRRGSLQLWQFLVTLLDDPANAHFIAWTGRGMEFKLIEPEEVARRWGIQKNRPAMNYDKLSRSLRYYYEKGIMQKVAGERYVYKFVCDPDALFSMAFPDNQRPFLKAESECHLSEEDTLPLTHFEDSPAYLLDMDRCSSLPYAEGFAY
Sequence of ELF4 (Q99607 whole entry): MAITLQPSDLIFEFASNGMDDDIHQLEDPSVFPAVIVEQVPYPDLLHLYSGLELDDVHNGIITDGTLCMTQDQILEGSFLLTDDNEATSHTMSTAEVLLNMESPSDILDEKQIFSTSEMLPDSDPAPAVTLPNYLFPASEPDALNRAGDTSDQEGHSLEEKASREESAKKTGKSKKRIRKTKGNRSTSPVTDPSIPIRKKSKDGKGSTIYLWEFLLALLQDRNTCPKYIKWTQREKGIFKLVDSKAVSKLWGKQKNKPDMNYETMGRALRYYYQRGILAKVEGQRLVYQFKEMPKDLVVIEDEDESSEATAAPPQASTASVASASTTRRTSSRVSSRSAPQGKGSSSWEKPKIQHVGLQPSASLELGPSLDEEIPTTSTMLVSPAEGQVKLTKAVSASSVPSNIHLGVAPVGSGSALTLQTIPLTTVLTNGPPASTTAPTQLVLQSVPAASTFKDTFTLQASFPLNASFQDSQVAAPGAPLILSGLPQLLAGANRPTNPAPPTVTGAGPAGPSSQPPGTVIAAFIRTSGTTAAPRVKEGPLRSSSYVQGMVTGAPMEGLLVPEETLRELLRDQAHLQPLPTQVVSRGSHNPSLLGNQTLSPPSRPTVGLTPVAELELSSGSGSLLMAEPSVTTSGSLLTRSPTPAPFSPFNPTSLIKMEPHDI
Sequence of SPIB (Q01892 whole entry): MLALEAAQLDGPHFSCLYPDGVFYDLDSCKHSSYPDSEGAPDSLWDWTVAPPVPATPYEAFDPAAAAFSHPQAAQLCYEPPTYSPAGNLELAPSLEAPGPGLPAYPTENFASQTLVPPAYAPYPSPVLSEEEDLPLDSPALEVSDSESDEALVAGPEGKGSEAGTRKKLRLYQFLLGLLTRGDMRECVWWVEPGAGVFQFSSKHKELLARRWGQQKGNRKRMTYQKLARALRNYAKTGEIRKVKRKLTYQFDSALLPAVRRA
Sequence of ETV1 (P50549 whole entry): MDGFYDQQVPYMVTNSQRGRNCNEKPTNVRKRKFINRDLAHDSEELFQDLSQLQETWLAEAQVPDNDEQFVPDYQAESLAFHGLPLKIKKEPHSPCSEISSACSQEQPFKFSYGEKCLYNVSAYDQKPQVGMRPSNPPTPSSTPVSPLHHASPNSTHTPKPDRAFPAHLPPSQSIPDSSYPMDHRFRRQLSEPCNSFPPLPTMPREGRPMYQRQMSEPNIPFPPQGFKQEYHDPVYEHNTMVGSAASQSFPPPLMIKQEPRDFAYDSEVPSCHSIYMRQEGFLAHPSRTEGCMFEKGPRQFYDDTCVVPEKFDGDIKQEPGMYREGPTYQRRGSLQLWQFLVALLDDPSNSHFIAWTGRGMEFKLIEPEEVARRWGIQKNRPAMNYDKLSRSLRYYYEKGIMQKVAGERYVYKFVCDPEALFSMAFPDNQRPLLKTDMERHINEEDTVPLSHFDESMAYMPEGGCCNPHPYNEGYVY

TGGTCA: the binding signal with FLI1 was 1.11 fold enrichment (6-mer frequency, TF over GST control); with ELK1 it was 1 fold enrichment (6-mer frequency, TF over GST control); in the assay with GABPA, 1.17 fold enrichment (6-mer frequency, TF over GST control); with ERG, 1.06 fold enrichment (6-mer frequency, TF over GST control); with EHF, 1.01 fold enrichment (6-mer frequency, TF over GST control); in the assay with SPI1, 1.05 fold enrichment (6-mer frequency, TF over GST control). The binding signal in the assay with SPIB is 1.07 fold enrichment (6-mer frequency, TF over GST control); with ETV5, 1.02 fold enrichment (6-mer frequency, TF over GST control); in the assay with SPIC, 1.07 fold enrichment (6-mer frequency, TF over GST control); in the assay with ELF4, 1.06 fold enrichment (6-mer frequency, TF over GST control); in the assay with ETV1, 1.02 fold enrichment (6-mer frequency, TF over GST control); with ETV3L, 1.1 fold enrichment (6-mer frequency, TF over GST control). The binding signal with ETS2 was 1.13 fold enrichment (6-mer frequency, TF over GST control); with ETV3, 1.01 fold enrichment (6-mer frequency, TF over GST control); with ETV6, 1.04 fold enrichment (6-mer frequency, TF over GST control).
